Source: PubChem BioAssay (EPA / NIEHS)
“And” between values parts separate entries of the source, which are not always exact repeats. Equal values may be shown once. Inconclusive results are not listed. The source made the active and inactive calls. The calls were made as follows, unless noted: active = hit-call score of the fitted dose curve at least 0.9, where 1 is the maximum; inactive = score below 0.9.

Experiments:
[1] = BSK_BT_PBMCCytotoxicity: PBMC Cytotoxicity Assessment in the BioMAP Diversity Plus: BT Assay (AID 2284225); conditions: primary human B cells with PBMC;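 also: PBMC viability measured by Alamar Blue dye reduction fluorescence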
Method in brief: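 Viability by Alamar Blue reduction (6 h, ex/em 546/580 nm) after 90 h culture of SEB/TSST-1-activated PBMC (20 ng/mL each) given compound 1 h before activation. DMSO served as baseline for curve fitting.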

[2] = read-out: Secreted IgG (sIgG), gene 3500; assay: BSK_BT_sIgG: BioMAP Diversity Plus: BT Assay for Secreted IgG (sIgG) Biomarker Activity (AID 2284226); conditions: primary human B cells with PBMC
Method in brief: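 Cells (B cells with peripheral blood mononuclear cells) are dosed, cultured 24 h, then supernatant IgG is measured by ELISA. DMSO serves as negative control; curves are fitted for signal increase.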

[3] = BSK_BT_Bcell_Proliferation: Viability Assessment in the BioMAP Diversity Plus: BT Assay for B cell Proliferation (AID 2284227); conditions: primary human B cells with PBMC
Method in brief: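 Human B cell/PBMC co-culture; test chemical added; 72 h; TCA fix (10%), 0.1% SRB stain, A560 for total protein as a proliferation read-out; positive-direction fit vs DMSO baseline.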

[4] = CCTE_Mundy_HCI_Cortical_Synap_Neur_Matur_NeuriteSpotCountPerNeuriteLength: CCTE's Synaptogenesis and Neurite Maturation Assay in rat cortical cells for Neurite Spot Count per Neurite Length, Mundy Lab (AID 2284210)
Method in brief: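 Neurite-associated synapse density (synaptophysin puncta per unit neurite length) is measured by fluorescence high-content imaging in rat cortical cultures treated from DIV 7 and fixed at DIV 12, with DMSO as negative control.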

[5] = CCTE_Mundy_HCI_Cortical_Synap_Neur_Matur_BPCount: CCTE's Synaptogenesis and Neurite Maturation Assay in rat cortical cells for Branch Point Count, Mundy Lab (AID 2284211)
Method in brief: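 HCI read-out of branch points from MAP2/synaptophysin/Hoechst immunofluorescence; rat cortical cultures, AraC DIV 5, dosing DIV 7, fixed DIV 12; fit in positive direction vs DMSO baseline.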

[6] = CCTE_Mundy_HCI_Cortical_NOG_NeuriteCount: CCTE's Neurite Outgrowth Assay in rat cortical cells for Neurite Count, Mundy Lab (AID 2284212);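 also: cells fixed about two days after chemical exposure began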
Method in brief: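 Rat cortical primary cells; compound added 2 h post-plating, 1/10 dilution of working solution. Anti-betaIII-tubulin/AF488 ICC; ArrayScan neurite count vs DMSO.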

[7] = CCTE_Mundy_HCI_Cortical_NOG_NeuriteLength: CCTE's Neurite Outgrowth Assay in rat cortical cells for Neurite Length, Mundy Lab (AID 2284213);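 as to AC50: neurites imaged about 48 to 50 h after chemical exposure began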
Method in brief: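 First, rat primary cortical cells were plated and, 2 h later, given test chemical as a 1/10 dilution. Finally, βIII-tubulin immunostaining enabled automated imaging of neurite length.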

[8] = CCTE_Mundy_HCI_Cortical_Synap_Neur_Matur_NeuriteLength: CCTE's Synaptogenesis and Neurite Maturation Assay in rat cortical cells for Neurite Length, Mundy Lab (AID 2284214)
Method in brief: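 Cultures of rat primary cortical cells received chemical at DIV 7 and were fixed at DIV 12, after glial arrest with AraC at DIV 5. Neurite length was measured by automated imaging of MAP2 immunofluorescence.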

[9] = CCTE_Mundy_HCI_Cortical_Synap_Neur_Matur_NeuriteSpotCountPerNeuron: CCTE's Synaptogenesis and Neurite Maturation Assay in rat cortical cells for Neurite Spot Count per Neuron Count, Mundy Lab (AID 2284215)
Method in brief: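 Rat primary cortical cells received AraC at DIV 5, then chemicals with a media change at DIV 7, and were fixed at DIV 12. Synaptophysin puncta on MAP2-stained neurites per neuron were counted by high-content imaging, fitted relative to DMSO.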

[10] = CCTE_Mundy_HCI_Cortical_Synap_Neur_Matur_SynapseCount: CCTE's Synaptogenesis and Neurite Maturation Assay in rat cortical cells for Synapse Count, Mundy Lab (AID 2284218)
Method in brief: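 Cells were plated, allowed 2 hr to attach, treated with AraC at DIV 5, then exposed to chemicals from DIV 7 until DIV 12. After fixation and MAP2/synaptophysin immunolabelling, synapses per neuron were quantified by automated imaging against DMSO.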

[11] = CCTE_Mundy_HCI_hN2_NOG_NeuriteCount: CCTE's Neurite Outgrowth Assay in human hN2 cells for Neurite Count, Mundy Lab (AID 2284219; active = hit-call score of the fitted dose curve at least 0.9, where 1 is the maximum)
Method in brief: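 In this morphology assay, hNP1-derived neurons received test chemical 2 h post-plating and were fixed two days later in warm paraformaldehyde/sucrose containing Hoechst 33342. Neurites, labelled by rabbit anti-βIII-tubulin (1:800) and Alexa Fluor-488 (1:500), were counted automatically.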

[12] = CCTE_Mundy_HCI_hN2_NOG_NeuriteLength: CCTE's Neurite Outgrowth Assay in human hN2 cells for Neurite Length, Mundy Lab (AID 2284220; active = hit-call score of the fitted dose curve at least 0.9, where 1 is the maximum)
Method in brief: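 Using βIII-tubulin immunofluorescence and Hoechst nuclear counterstain, this component quantifies neurite length in hNP1-derived neurons.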

[13] = CCTE_Mundy_HCI_hN2_NOG_NeuronCount: CCTE's Neurite Outgrowth Assay in human hN2 cells for Neuron Count, Mundy Lab (AID 2284221; active = hit-call score of the fitted dose curve at least 0.9, where 1 is the maximum)
Method in brief: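 Read-out is the number of betaIII-tubulin-positive neurons imaged by automated high-content analysis, with DMSO as negative control.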

[14] = CCTE_Mundy_HCI_Cortical_Synap_Neur_Matur_NeuriteCount: CCTE's Synaptogenesis and Neurite Maturation Assay in rat cortical cells for Neurite Count, Mundy Lab (AID 2284222)
Method in brief: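 Rat cortical neurons, 96-well; AraC DIV 5; chemical + media change DIV 7; end DIV 12. Fix PFA/Hoechst, anti-MAP2 + anti-synaptophysin IF. HCI neurite count vs DMSO baseline.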

[15] = CCTE_Mundy_HCI_Cortical_Synap_Neur_Matur_CellBodySpotCount: CCTE's Synaptogenesis and Neurite Maturation Assay in rat cortical cells for Cell Body Spot Count, Mundy Lab (AID 2284223)
Method in brief: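 Rat primary cortical cultures received AraC at DIV 5 to arrest glia, were dosed with chemical at DIV 7 with media change, and were fixed at DIV 12 (288.33 h). Synaptophysin puncta on MAP2-positive cell bodies per neuron were counted by high-content imaging versus DMSO.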

[16] = IUF_NPC1b_proliferation_BrdU_72hr: Leibniz Research Institute for Environmental Medicine (IUF) 72-hour Neural Progenitor Cell Bromodeoxyuridine (BrdU) Proliferation Assay (NPC1b) (AID 2284207)
Method in brief: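 Neural progenitor spheres of human fetal origin are treated for three days; BrdU added for the last 16 h is quantified by luminescence ELISA, with DMSO as baseline and EGF/FGF omission as positive control.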

[17] = IUF_NPC1a_proliferation_area_72hr: Leibniz Research Institute for Environmental Medicine (IUF) 72-hour Neural Progenitor Cell Proliferation Area Assay (NPC1a) (AID 2284208)
Method in brief: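 Read-out: increase in sphere area over 72 h by automated phase-contrast imaging, fitted in positive direction versus DMSO baseline. One hNPC sphere (0.25-0.35 mm) per well in EGF/FGF medium; growth-factor withdrawal served as positive control.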

[18] = IUF_NPC1_viability_72hr: Viability Assessment at 72 hours in the Leibniz Research Institute for Environmental Medicine (IUF) Neural Progenitor Cell Proliferation Assay (NPC1) (AID 2284209)
Method in brief: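 Spheres of primary human neural progenitors were plated singly in proliferation medium and treated for 72 h. Mitochondrial reduction of resazurin was then measured by fluorescence and analysed against DMSO controls.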

[19] = CCTE_Mundy_HCI_hNP1_Pro_ResponderAvgInten: CCTE's Proliferation Assay in human neuroprogenitor cells, Mundy Lab (AID 2284224; active = hit-call score of the fitted dose curve at least 0.9, where 1 is the maximum;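 also: human neural progenitor cells hNP1 derived from WA09 embryonic stem cells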)
Method in brief: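 Human neuroprogenitors (hNP1, WA09 lineage) receive test chemical after 40 to 44 hours of attachment. A four-hour BrdU pulse begins twenty hours later, followed by fixation and high content imaging; signal is referenced to DMSO controls.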

[20] = UKN4_HCS_LUHMES_neurite_outgrowth: University of Konstanz (UKN) Leist Lab Neurite Outgrowth Assay in human LUHMES cells (UKN4) (AID 2284206); conditions: actives raise or lower the signal
Method in brief: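 Human LUHMES cells were differentiated for two days, replated and treated with chemicals for 24 h. Neurite outgrowth was quantified as calcein-stained neurite area by HCS imaging, fitted bidirectionally relative to DMSO.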

Measured: AC50

Cc1cc(C(C)(C)c2ccc(O)c(C)c2)ccc1O
active: [2] 10 µM
inactive: [1] | [3]

Cc1ccccc1OP(=O)(Oc1ccccc1)Oc1ccccc1
inactive: [1] | [3]
active: [2] 30.9 µM

Cc1cccc(OP(=O)(Oc2cccc(C)c2)Oc2cccc(C)c2)c1
inactive: [1] | [2] | [3]

CC(C)(COCC1CO1)COCC1CO1 (stereo not given)
active: [2] 16 µM | [3] 20 µM
inactive: [1]

Nc1ccc(N)cc1
inactive: [1] | [2] | [3]

NC(=O)c1ccc(N)nc1
active: [5] 9.07 µM | [6] 14.5 µM | [7] 14 µM | [8] 9.47 µM | [9] 9.32 µM | [10] 9.12 µM | [13] 0.000862 µM | [14] 18.7 µM
inactive: [4] | [11] | [12] | [15]

O=c1oc2ccccc2c(O)c1C(CC(O)c1ccc(-c2ccc(Br)cc2)cc1)c1ccccc1 (stereo not given)
inactive: [1] | [3]
active: [2] 20.8 µM

C[C@]12CC[C@@H](O)C[C@@H]1CC[C@@H]1[C@@H]2CC[C@]2(C)C(=O)CC[C@@H]12
inactive: [1] | [3]
active: [2] 20 µM

Cc1ccccc1OP(=O)(Oc1ccccc1C)Oc1ccccc1C
inactive: [16] | [17] | [18] | [4] | [14] | [1]
active: [5] 26.4 µM | [6] 19.2 µM | [7] 19.6 µM | [8] 3.54 µM | [9] 3.81 µM | [10] 3.85 µM | [15] 4.04 µM | [19] 25.8 µM | [2] 13.9 µM | [3] 34.4 µM

CCCCN(CCCC)C(=S)[S-].CCCCN(CCCC)C(=S)[S-].[Ni+2]
active: [2] 2.66 µM
inactive: [1] | [3]

CCOP(=S)(OCC)SCS(=O)(=O)C(C)(C)C
inactive: [1] | [2] | [3]

CC1(C)[C@H](C(=O)O[C@H](C#N)c2cccc(Oc3ccccc3)c2)[C@@H]1/C=C(\Cl)C(F)(F)F
active: [16] 3.63 µM | [4] 4.59 µM | [5] 2.28 µM | [6] 19.9 µM | [7] 19.5 µM | [8] 2.35 µM | [9] 2.16 µM | [10] 2.13 µM | [14] 3.48 µM | [15] 3.52 µM | [2] 25.1 µM and 28.9 µM
inactive: [17] | [18] | [19] | [1] | [3]

Cc1ccc(OP(=O)(Oc2ccc(C)cc2C)Oc2ccc(C)cc2C)c(C)c1
active: [1] 5.32 µM | [2] 15.4 µM | [3] 20 µM

CCOP(=S)(OCC)OP(=S)(OCC)OCC
inactive: [1] | [2] | [3]

OC(Cc1ccccc1Cl)(Cn1[nH]cnc1=S)C1(Cl)CC1 (stereo not given)
active: [16] 0.0417 µM | [4] 80.4 µM | [5] 50 µM | [8] 42.7 µM | [9] 50 µM | [10] 50 µM | [14] 50 µM | [19] 31.6 µM | [2] 23.8 µM
inactive: [17] | [18] | [6] | [7] | [15] | [1] | [3]

O=C1C=CC(=O)c2ccccc21
active: [1] 0.686 µM | [2] 0.251 µM | [3] 0.825 µM

CCOC(=O)C(SP(=S)(OC)OC)c1ccccc1 (stereo not given)
inactive: [1] | [2] | [3]

CNC(=O)CSP(=O)(OC)OC
not listed: [1] | [2] | [3] | [13] | [19]
inactive: all other assays above

O=S1OC[C@@H]2[C@H](CO1)[C@]1(Cl)C(Cl)=C(Cl)[C@@]2(Cl)C1(Cl)Cl (stereo not given in full)
inactive: [16] | [17]
active: [20] 18.6 µM | [18] 2.59 µM

CS(=O)(=O)c1ccc(C(=O)C2C(=O)CCCC2=O)c(Cl)c1COCC(F)(F)F
not listed: [1] | [2] | [3] | [11] | [12] | [13] | [19] | [20]
inactive: all other assays above
